# According to PubChem BioAssay (NCATS):
# Inconclusive results are not listed. Entries that show only a call come without a potency. Activity calls are given as the source filed them. The call rests on the fitted dose curve; in most records, active means well fitted inhibition curve with a large enough effect; inconclusive means small, poorly fitted or top-dose-only effect; inactive means no such curve, though single readings can be large or run the other way.
# Molecular target: Aldehyde dehydrogenase 1A1 (Homo sapiens) (UniProt P00352)
# Experiment: qHTS for Inhibitors of the Aldehyde Dehydrogenase Family (ALDH1A1) Confirmatory screens (AID 2061316); further: nearly all actives have a fitted effect of over 65% in size
# Conditions: ALDH inhibition qHTS; series mostly up to 47.3 µM
# Potency means the concentration at half of the fitted maximal effect.
row,SMILES,Potency
1,COc1ccc(C(=O)N(Cc2ccco2)Cc2cccs2)c(O)c1,12.7 µM (active)
2,COc1ccnc(NC(=S)N2CCN(c3ccc(Cl)c(Cl)c3)CC2)c1,4 µM (active)
3,Cc1ccc(OCCn2c(CCNC(=O)c3cccc(N)c3)nc3ccccc32)cc1,inactive
4,O=C1c2ccccc2NC(c2ccc(-c3ccc(F)cc3)o2)N1O (stereo not drawn),2.52 µM (active)
5,O=C1c2cccc3cccc(c23)C(=O)N1CCN1CCN(S(=O)(=O)c2cccc([N+](=O)[O-])c2)CC1,inactive
6,O=C(O)c1cc(C(F)(F)F)ccc1N1CC[C@H](OCc2ccccn2)C1,inactive
7,O=C1c2ccccc2NC(c2ccc(-c3ccc(-c4ccccc4)cc3)o2)N1O (stereo not drawn),4 µM (active)
8,Cc1c(C(=O)OCC2CCCO2)[nH]c2c1C(=O)CCC2 (stereo not drawn),3.18 µM (active)
9,Cc1nc(NCc2ccc(-c3cccnc3)cc2)c2ccccc2n1,inactive
10,N#Cc1c(-c2ccc(Cl)c([N+](=O)[O-])c2)no[n+]1[O-],7.98 µM (active)
11,O=C(/C=C/c1cccnc1)Nc1cccc([S+](=O)([O-])Nc2ccccc2F)c1,inactive
12,Cc1c(-c2ccccc2)no[n+]1[O-],inactive
13,c1cc(NCCc2c[nH]c3ccccc23)cc(Nc2ccncc2)c1,11.3 µM (active)
14,[O-][n+]1onc(-c2ccccc2)c1/C=N/O,inactive
15,Cc1ccnc(NC(=S)N2CCN(c3cccc(Cl)c3Cl)CC2)c1,3.18 µM (active)
16,N#Cc1nc2c(nc1C#N)-c1ccccc1C2=O,inactive
17,COc1ccc(C2Nc3ccccc3C(=O)N2Cc2ccccc2)cc1COc1ccc(F)cc1 (stereo not drawn),inactive
18,Cc1nnc(C(=O)NC(C)(C)c2nc(C(=O)NCc3ccc(F)cc3)c(O)c(=O)n2C)o1,inactive
